# High-throughput results deposited in PubChem by National Center for Advancing Translational Sciences (NCATS).
# TGFb SMAD3 inh: inhibitors of TGF-b signaling | HepG2 CAGA-GFP TGF-b/SMAD3 reporter, GFP fluorescence, 18 h; TGF-beta stimulated, 500 pg/mL final | Potency, µM (titrated, usually from 46.1 µM), most hits filed as inhibitors | 410,000 compounds, 1.2% hits; further: nearly all actives have a fitted effect of over 65% in size
#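 HEPG2 CAGA-GFP, 1000 cells/well; 2 h settle, 37 C; cpd via pin tool; TGF-b 500 pg/mL final; 18 h, 37 C; GFP imaging ex488/em500-530; %Activity normalised to -TGF-b and +DMSO controls; CRC fit, curve class.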
# ATXN viability: reduces viability in counter-screen for ATXN expression inhibitors. Potency, µM (highest dose often 56.7 µM), actives largely listed as cytotoxic. 400,000 compounds, 0.49% hits. S2 cells (HEK-293 line with an ATXN2-luciferase reporter) viability, CellTiter-Fluor protease fluorescence, 24 h. AID 651635; further: nearly all actives have a fitted effect of over 40% in size
# Gal4-VP16 FLuc: counter-screen for ROR gamma inhibitors: Gal4-VP16 reporter; Drosophila S2 Gal4-VP16 UAS-luciferase, luminescence, 20 h; 310,000 compounds, 3.5% hits; Potency, µM (top dose mostly 53.6 µM), hits mostly inhibitors; AID 2546;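 further: Gal4-VP16 expression switched on by copper sulfate through the metallothionein promoter; nearly all actives have a fitted effect of over 50% in size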
# ATXN2 expr inh: reduces ATXN2 reporter expression in HEK-293 cells | Potency, µM (series often up to 57 µM), actives largely listed as inhibitors | 360,000 compounds, 0.72% hits | AID 1745845 | HEK-293 ATXN2-luciferase reporter, luminescence, 24 h; further: nearly all actives have a fitted effect of over 55% in size
#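 qHTS (up to 57 uM final) was run with 24 h compound exposure of reporter cells at 37 °C. Each well was multiplexed: SteadyGlo luminescence measured ATXN2-luciferase expression after a fluorogenic Gly-Phe-AFC viability readout (25 uM final).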
# RORg inh: blocks mouse ROR gamma transcriptional activity; P51450; AID 2551; 310,000 compounds, 5.4% hits; Potency, µM (series often up to 53.6 µM), most hits filed as inhibitors; Drosophila S2 Gal4-RORgamma UAS-luciferase reporter, 20 h; further: nearly all actives have a fitted effect of over 60% in size
# Target sequence (P51450 whole entry, looked up, the tested form may be a part): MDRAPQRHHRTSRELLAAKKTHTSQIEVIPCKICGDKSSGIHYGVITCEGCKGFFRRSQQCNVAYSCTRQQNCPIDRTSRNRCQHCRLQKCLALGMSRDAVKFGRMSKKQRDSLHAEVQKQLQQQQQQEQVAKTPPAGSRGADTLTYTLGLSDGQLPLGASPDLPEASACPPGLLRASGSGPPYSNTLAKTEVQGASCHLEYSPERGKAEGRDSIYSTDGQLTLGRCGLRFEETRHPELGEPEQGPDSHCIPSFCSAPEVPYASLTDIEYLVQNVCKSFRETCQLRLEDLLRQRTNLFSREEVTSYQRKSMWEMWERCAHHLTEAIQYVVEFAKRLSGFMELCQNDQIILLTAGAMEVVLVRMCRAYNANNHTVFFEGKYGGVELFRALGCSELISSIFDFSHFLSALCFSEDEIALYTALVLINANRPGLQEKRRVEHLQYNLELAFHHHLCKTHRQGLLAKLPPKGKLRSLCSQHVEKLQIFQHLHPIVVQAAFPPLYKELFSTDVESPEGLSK
#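 In this cell-based reporter format, copper sulfate (700 uM final) drives Gal4–ROR gamma fusion expression from a metallothionein promoter in Drosophila Schneider cells; compounds preincubated 1 hr, reporter read after 20 hr at ambient temperature.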
# HepG2 tox: HepG2 cytotoxicity, counter-screen for TGF-b inhibitors; Potency, µM (top dose mostly 46.1 µM), usual class: cytotoxic; HepG2 CAGA-GFP viability, ATP luminescence, 18 h; 410,000 compounds, 0.76% hits
#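 CellTiter-Glo luminescence gave cytotoxicity after 18 hours at 37 degrees C. The cells were HepG2 CAGA-GFP in 1% FBS DMEM, stimulated with 500 pg/mL TGF-beta after compound addition. %Activity was normalised to no-cell wells (complete cell-killing) and DMSO (no toxicity), and curves were fitted and classified.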
# Numbers stand for hits; . = inactive; ? = inconclusive; / = not tested or not shown. Compounds with a hit are over-represented: about 6.3% of the library has one in this group of screens. The call rests on the fitted dose curve; in most records, active means well fitted curve in the direction sought with a large enough effect; inconclusive means small, poorly fitted or top-dose-only effect, or another doubt; inactive means no such curve, though single readings can be large; an effect the other way counts as inactive or inconclusive.
SMILES,TGFb SMAD3 inh,ATXN viability,Gal4-VP16 FLuc,ATXN2 expr inh,RORg inh,HepG2 tox
Cc1cccc(C)c1NC(=S)NN(Cc1ccccc1)c1ccccc1,.,.,?,.,5µM,.
COc1ccc(Nc2nc(N3CCCCC3)c3ccccc3n2)cc1,?,?,7.1µM,?,18µM,.
Cc1nc2c([nH]1)CCN(C(=O)c1ccc(NC(=O)c3ccccc3-c3ccccc3)cc1)c1ccccc1-2,/,/,/,.,/,/
CCc1ccc(-n2c(SCc3ccccc3F)nc3[nH]ncc3c2=O)cc1,?,20µM,/,?,/,.
CC(C(=O)Nc1ccccc1-c1ccccc1)N(C)Cc1nc2ccccc2c(=O)[nH]1 (stereo not drawn),.,.,.,.,14.1µM,.
Cc1cccc(N2CCN(C(=O)CCn3c(=O)c4cccn4c4cccnc43)CC2)c1C,.,/,/,/,/,.
O=S(=O)(Nc1ccc(F)cc1Cl)c1ccc(-c2cnc(C3CC3)o2)cc1,14µM,.,.,/,?,.
Cc1ccc2sc(N(Cc3cccnc3)C(=O)CCS(=O)(=O)c3ccccc3)nc2c1C,.,/,/,/,/,.
CCc1cccc(CC)c1NC(=S)NCCc1c(C)[nH]c2ccc(C)cc12,12.6µM,?,5.01µM,17.8µM,3.16µM,.
CC(C)Cn1c([N+](=O)[O-])nc2c1c(=O)[nH]c(=O)n2C,?,/,?,?,8.9µM,11µM
Cc1cccc(-c2nc(SCCCOc3ccccc3Cl)n3[nH]c(=O)cc3n2)c1,?,.,/,.,/,.
COc1cccc(/C=C/C2=CC(C)(C)NC(=S)N2)c1,.,.,5µM,.,1.3µM,13µM
Cc1onc(-c2c(F)cccc2Cl)c1C(=O)c1ccccc1O,.,.,.,.,.,5.62µM
COc1ccc(S(=O)(=O)NC2CC3CCC2C3)cc1Br (stereo not drawn),.,.,.,/,.,.
CC(C)CCn1c(SC(C)C#N)nc2ccccc2c1=O (stereo not drawn),.,/,/,/,/,.
CNc1cncc(-c2cccnc2)n1,.,.,/,.,/,.
CCN1c2ccccc2-c2nc3ccccc3n2C1c1cccs1 (stereo not drawn),?,.,?,.,13µM,.
COC(=O)[C@@]1(Cc2ccccc2)[C@H]2c3cc(C(=O)N(C)C)n(CCF)c3C[C@H]2CN1C(=O)c1ccccc1,/,/,.,/,.,/
Oc1ccc(/C=N/Nc2ccccc2)cc1,.,.,.,.,.,.
COc1cccc2c1cc1c(=O)n(CC(=O)N3CCN(c4ccccc4F)CC3)nc(C)n12,.,/,/,/,/,.
CCOC(=O)C1=C(O)c2ccccc2C(=O)/C1=C\c1ccc(C)cc1,?,/,?,?,?,11.2µM
Cn1cccc1CC(=O)NNC(=S)Nc1ccc(Cl)cc1Cl,.,.,?,.,?,.
O=C(OCC1CCCO1)c1ccc2c(c1)N(Cc1c(F)cccc1Cl)C(=O)c1ccccc1S2(=O)=O (stereo not drawn),.,.,/,.,/,.
O=C(Cc1ccc(-c2ccc(OCCN3CCOCC3)cc2)cn1)NCc1ccccc1,/,/,/,.,/,/
CCOc1ccccc1NC(=S)N1CCC(c2nc3ccccc3o2)CC1,.,.,?,/,11µM,.
SMILES,TGFb SMAD3 inh,ATXN viability,Gal4-VP16 FLuc,ATXN2 expr inh,RORg inh,HepG2 tox
CCc1nnc(NC(=O)CSc2ccc(-c3ccc(-n4cccn4)cc3)nn2)s1,.,.,/,.,/,.
COc1ccccc1OCC(=O)OC/C(O)=C(\C#N)c1nc2ccccc2[nH]1,.,3.2µM,.,/,.,.
O=C(Nc1cccnc1)C1Cc2c(-c3ccco3)ccnc2O1 (stereo not drawn),.,.,/,.,/,.
CCOc1ccc(C=Nc2ccc(/C=C/c3ccnc4ccccc34)cc2)cc1OCC,.,/,/,/,/,.
O=C(Nc1ccc(N2CCN(c3ccc(C(F)(F)F)cn3)CC2)nc1)c1cccs1,?,.,.,?,.,.
CC(C)c1ccccc1NC(=S)NN(Cc1ccccc1)c1ccccc1,.,.,?,.,2.2µM,.
